Assay results taken from the supplement of paper PMC6555819.

Key:
Experiment in all cases: PBM binding z-score (relative to random genomic background probes); higher = stronger binding; sequences stand for … in GC…GCGATTGACAGCGTAGAATGAAGG
[1] = system: FXR:RXRa (NR concentration 270 nM, RXRa partner concentration 90 nM)
In short: (§1)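 Random background probes are the reference for binding z-scores. These scores derive from regression-normalized fluorescence on custom Agilent 4×180K protein-binding microarrays incubated 1 h with ligand-free nuclear receptor dimers. Binding was detected with antibodies against each partner (one per run).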

[2] = system: LXRa:RXRa (NR concentration 270 nM, RXRa partner concentration 90 nM)
In short: as §1

[3] = system: LXRa homodimer (NR concentration 270 nM)
In short: as §1

[4] = system: LXRb:RXRa (NR concentration 270 nM, RXRa partner concentration 90 nM)
In short: as §1

[5] = system: LXRb homodimer (NR concentration 270 nM)
In short: as §1

[6] = system: PPARa:RXRa (NR concentration 270 nM, RXRa partner concentration 90 nM)
In short: as §1

[7] = system: PPARg:RXRa (NR concentration 180 nM, RXRa partner concentration 90 nM)
In short: as §1

[8] = system: PPARg:RXRa 270nM:90nM, anti-RXR (NR concentration 270 nM, RXRa partner concentration 90 nM)
In short: as §1

[9] = system: PPARg:RXRa 30nM:10nM, anti-RXR (NR concentration 30 nM, RXRa partner concentration 10 nM)
In short: as §1

[10] = system: PPARg:RXRa 90nM:30nM, anti-RXR (NR concentration 90 nM, RXRa partner concentration 30 nM)
In short: as §1

[11] = system: PPARg:RXRa DBDmut IVT, anti-RXR (DBD mutation: RXRa K156A/R161A, NR concentration 270 nM, RXRa partner concentration 90 nM)
In short: as §1

[12] = system: PPARg:RXRa IVT, anti-PPARg (NR concentration 270 nM, RXRa partner concentration 90 nM)
In short: as §1

[13] = system: PPARg DBDmut:RXRa IVT, anti-PPARg (DBD mutation: PPARg1 K132A/R137A, NR concentration 270 nM, RXRa partner concentration 90 nM)
In short: as §1

[14] = system: PPARg DBDmut IVT, anti-PPARg (DBD mutation: PPARg1 K132A/R137A, NR concentration 270 nM)
In short: as §1

[15] = system: PPARg homodimer (NR concentration 180 nM)
In short: as §1

[16] = system: PXR:RXRa (NR concentration 270 nM, RXRa partner concentration 90 nM)
In short: as §1

[17] = system: PXR homodimer (NR concentration 270 nM)
In short: as §1

[18] = system: RARa:RXR (NR concentration 270 nM, RXRa partner concentration 90 nM)
In short: as §1

[19] = system: RARa homodimer (NR concentration 270 nM)
In short: as §1

[20] = system: RARb:RXRa (NR concentration 270 nM, RXRa partner concentration 90 nM)
In short: as §1

Row | Sequence | PBM binding z-score [1] | PBM binding z-score [2] | PBM binding z-score [3] | PBM binding z-score [4] | PBM binding z-score [5] | PBM binding z-score [6] | PBM binding z-score [7] | PBM binding z-score [8] | PBM binding z-score [9] | PBM binding z-score [10] | PBM binding z-score [11] | PBM binding z-score [12] | PBM binding z-score [13] | PBM binding z-score [14] | PBM binding z-score [15] | PBM binding z-score [16] | PBM binding z-score [17] | PBM binding z-score [18] | PBM binding z-score [19] | PBM binding z-score [20]
1 | AGTCAAAGTTCATCTAGGTTACGTAAGATATGCT | 6.68 | 6.16 | 6.06 | 3.95 | 2.11 | 4.96 | 6.9 | 6.6 | 4.02 | 5.95 | 1.81 | 4.48 | 1.59 | 1.1 | 2.63 | 5.66 | 10.7 | 4.25 | 1.94 | 4.99
2 | GCTAGCAGGCCATTCGGGTCACTCAATGACGGGC | 1.03 | 0.603 | -0.377 | 0.577 | -1.07 | 1.9 | 0.695 | 0.555 | -0.392 | 0.105 | 1.31 | 1.58 | -0.52 | -0.659 | 0.0772 | 1.83 | 1.45 | 1.71 | -0.872 | 1.96
3 | CTTCCAAGGTGAACAAGGTCGTTGATTACTATTC | 1.17 | 1.18 | 0.234 | 1.67 | -0.522 | 2.49 | 0.855 | 1.31 | 0.0258 | 0.487 | 2.37 | 2.58 | 0.501 | -0.605 | 0.985 | 2.6 | 1.19 | 1.97 | -0.158 | 2.18
